Assay outcomes (PubChem)
nsP2pro inh: Primary qHTS for inhibitors of NSP2Pro chikungunya virus (CHIKV). 31,000 compounds, 1.1% hits. Polyprotein P1234 (Chikungunya virus (strain S27-African prototype)), Q8JUX6. Potency, µM (titrated, usually from 24.9 µM), inactives show at the highest dose activity change, negative = inhibition, most hits filed as inhibitors. FRET peptide cleavage, nsP2pro, fluorescence 1 h; calls by dose curve; also: nearly all actives have a fitted effect of over 60% in size
Target sequence (Q8JUX6 whole entry, looked up): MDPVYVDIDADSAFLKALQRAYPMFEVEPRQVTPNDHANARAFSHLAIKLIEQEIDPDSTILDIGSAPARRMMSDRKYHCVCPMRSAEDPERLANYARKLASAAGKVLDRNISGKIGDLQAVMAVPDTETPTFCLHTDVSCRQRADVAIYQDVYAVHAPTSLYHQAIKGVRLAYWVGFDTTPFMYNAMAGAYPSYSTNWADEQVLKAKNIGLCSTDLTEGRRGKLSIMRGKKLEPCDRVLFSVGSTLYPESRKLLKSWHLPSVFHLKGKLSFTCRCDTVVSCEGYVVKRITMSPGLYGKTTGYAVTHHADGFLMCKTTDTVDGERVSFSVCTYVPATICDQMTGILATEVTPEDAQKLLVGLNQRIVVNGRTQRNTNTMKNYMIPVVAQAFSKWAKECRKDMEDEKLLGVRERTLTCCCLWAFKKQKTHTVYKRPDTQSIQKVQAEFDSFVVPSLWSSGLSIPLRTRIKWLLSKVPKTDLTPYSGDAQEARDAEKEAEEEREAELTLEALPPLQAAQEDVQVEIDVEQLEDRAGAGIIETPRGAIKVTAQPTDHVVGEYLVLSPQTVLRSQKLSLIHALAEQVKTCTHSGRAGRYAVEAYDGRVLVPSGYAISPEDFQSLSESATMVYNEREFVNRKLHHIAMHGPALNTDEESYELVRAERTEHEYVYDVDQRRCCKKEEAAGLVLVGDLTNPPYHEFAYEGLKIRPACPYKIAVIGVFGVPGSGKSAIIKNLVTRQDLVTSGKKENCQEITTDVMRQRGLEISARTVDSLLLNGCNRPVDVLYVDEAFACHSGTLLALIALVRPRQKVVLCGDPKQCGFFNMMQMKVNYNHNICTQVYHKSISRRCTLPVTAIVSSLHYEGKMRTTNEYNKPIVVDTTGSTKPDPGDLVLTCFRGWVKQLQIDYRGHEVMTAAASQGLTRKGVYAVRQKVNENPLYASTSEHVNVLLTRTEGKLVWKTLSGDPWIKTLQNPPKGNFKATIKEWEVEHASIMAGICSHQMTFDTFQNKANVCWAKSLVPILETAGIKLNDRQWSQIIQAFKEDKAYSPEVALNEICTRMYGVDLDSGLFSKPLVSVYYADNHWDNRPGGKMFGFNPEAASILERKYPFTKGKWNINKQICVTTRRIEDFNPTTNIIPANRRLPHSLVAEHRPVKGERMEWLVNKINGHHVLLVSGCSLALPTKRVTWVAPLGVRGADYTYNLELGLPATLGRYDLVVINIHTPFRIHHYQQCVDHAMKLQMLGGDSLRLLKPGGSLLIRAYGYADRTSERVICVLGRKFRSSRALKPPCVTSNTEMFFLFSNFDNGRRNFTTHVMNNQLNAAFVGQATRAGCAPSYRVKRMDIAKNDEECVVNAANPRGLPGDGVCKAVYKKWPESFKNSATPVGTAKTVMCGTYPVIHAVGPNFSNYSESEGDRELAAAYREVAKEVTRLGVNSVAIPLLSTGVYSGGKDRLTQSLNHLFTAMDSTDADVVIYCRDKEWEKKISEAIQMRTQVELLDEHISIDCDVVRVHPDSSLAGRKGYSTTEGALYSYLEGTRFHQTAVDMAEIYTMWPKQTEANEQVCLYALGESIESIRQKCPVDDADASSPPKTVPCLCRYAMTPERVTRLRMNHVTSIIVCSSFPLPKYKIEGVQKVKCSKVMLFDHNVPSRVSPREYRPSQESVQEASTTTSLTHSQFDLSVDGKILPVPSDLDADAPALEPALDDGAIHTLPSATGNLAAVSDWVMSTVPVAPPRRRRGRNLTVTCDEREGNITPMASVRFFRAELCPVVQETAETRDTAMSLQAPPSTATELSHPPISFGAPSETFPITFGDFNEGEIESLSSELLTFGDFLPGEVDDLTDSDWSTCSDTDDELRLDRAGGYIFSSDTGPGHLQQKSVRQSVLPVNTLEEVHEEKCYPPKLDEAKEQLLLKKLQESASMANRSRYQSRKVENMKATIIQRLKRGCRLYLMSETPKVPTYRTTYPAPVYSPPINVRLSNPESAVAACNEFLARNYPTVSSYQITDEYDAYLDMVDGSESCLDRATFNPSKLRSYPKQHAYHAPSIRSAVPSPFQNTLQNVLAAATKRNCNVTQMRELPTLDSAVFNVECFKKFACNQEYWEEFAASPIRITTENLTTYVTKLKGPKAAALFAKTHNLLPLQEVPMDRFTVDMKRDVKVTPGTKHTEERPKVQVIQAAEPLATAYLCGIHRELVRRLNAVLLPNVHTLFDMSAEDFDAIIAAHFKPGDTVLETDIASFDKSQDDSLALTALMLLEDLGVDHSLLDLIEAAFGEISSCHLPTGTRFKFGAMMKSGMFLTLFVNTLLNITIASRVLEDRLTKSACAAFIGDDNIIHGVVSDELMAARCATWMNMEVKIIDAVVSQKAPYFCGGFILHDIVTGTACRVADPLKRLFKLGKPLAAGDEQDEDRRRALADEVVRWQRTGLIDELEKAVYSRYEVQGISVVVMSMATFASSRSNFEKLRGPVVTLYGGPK
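FRET cleavage of 2.5 uM peptide 2 by 150 nM CHIKV protease domain at pH 8.0 (Tris, Tween 20). Compounds at 7 concentrations (up to 25 uM) preincubated 15 min. Fluorescence read after 1 h at room temperature.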
An asterisk follows results filed as active; i = inactive; ! = not confirmed by another sample; [ ] = remark or other dose. The full list was thinned out, with hits kept by preference. % is scaled to controls: 0 for no effect and ±100 for the full control effect; potency is read from the fitted curve at half-maximal effect.

SMILES	nsP2pro inh
Cc1onc(-c2ccccc2Cl)c1C(=O)N(C)c1ccc(Cl)cc1	-7%
CC(=C(CCOC(=O)C(C)C)SSC(CCOC(=O)C(C)C)=C(C)N(C=O)Cc1cnc(C)nc1N)N(C=O)Cc1cnc(C)nc1N	11µM*
O=C(Nc1cccc(C(F)(F)F)c1)c1cc2nc(-c3ccco3)cc(C(F)(F)Cl)n2n1	-2%
Cc1cc(C)cc(NC(=O)CSc2nc3sc4c(c3c(=O)[nH]2)CCCC4)c1	-21%
COc1ccc(C(=O)Nc2ccc(S(=O)(=O)N(Cc3ccccc3)c3ccccc3)cc2)cc1	-7%
Cc1c(Cl)cc([S+](=O)([O-])O)cc1NC(=O)NC[C@H](N)C(=O)O	-5%
O=C(O)c1cccc(-c2ccc(-c3cn(C(=O)N4CCCCC4Cc4ccccc4)nn3)cc2)c1 (centres undefined)	102%
CC(=O)Nc1nc(-c2ccc3c(c2)CCN3C(=O)c2ccccc2C)c(C)s1	-18%
CC1=C2CC(=O)C(C)CC/C=C(\C)CC2(O)OC1=O (centres undefined)	-9%
O=C(Cn1ncccc1=O)NCCc1ccccc1	-6%
FC(F)(F)c1cc(-c2ccc(CNc3nc(C4CCCC4)nc4ccccc34)cc2)ccn1	i
CCCCCCCCCCC(O)C1C=CC2C(=O)N(c3ccccc3)C(=O)C2N1Nc1ccc([N+](=O)[O-])cc1 (centres undefined)	75%
Cc1ccc(-c2nc3ccccn3c2Nc2ccc3c(c2)OCO3)o1	-7%
CN(Cc1ccccc1)C(=O)CC1CCN(C(=O)Cc2ccccc2)C1 (centres undefined)	6%
O=C(CN1CC2CC(C1)[C@H]1CCCC(=O)N1C2)N1CCN(c2ccc(Cl)cc2)CC1 (some centres undefined)	-2%
C=C(C)[C@@H]1CC[C@]2(C(=O)O)CC[C@]3(C)[C@H](CC[C@@H]4[C@@]5(C)CC[C@H](OC(=O)CC(C)(C)C(=O)O)C(C)(C)[C@@H]5CC[C@]43C)[C@@H]12	26%
Cc1cnc(NC(=O)c2ccc(-c3cccc([N+](=O)[O-])c3)o2)s1	-5%
Cc1cc(NC(=O)c2ccco2)cc(-c2nc3ccccc3o2)c1O	-28%
COc1ccc(NC(=O)c2cnn3c(C)cc(C)nc23)cc1Cl	-3%
Cc1ccc(/C=C2\CNC/C(=C\c3ccc(C)cc3)C2=O)cc1	-1%
OCCN1CCN(C(c2ccc(Cl)cc2Cl)c2sc3nc(-c4ccco4)nn3c2O)CC1 (centres undefined)	0%
COC(=O)C1=COC(OC2OC(CO)C(O)C(O)C2O)C2C(C)CC(=O)C12O (centres undefined)	-14%[10 µM]
CNc1nc(C)nc(N[C@H]2CCC[C@@H](C(=O)NCc3ccc(C#N)cc3C(F)(F)F)C2)n1	-11%
COC[C@H](C)Oc1cc(O[C@@H](C)Cc2ccccc2)cc(C(=O)Nc2ccc(C(=O)O)cn2)c1	16%
CC(C)(C)OC(=O)N1CCN(c2ccc(NCc3occc3-c3ccc(C#N)cc3)cc2)CC1	i
SMILES	nsP2pro inh
COC(=O)N1CCCN(c2nccc(Nc3ccc(C)cc3)n2)C1	-4%[39.2 µM]
O=C1c2ccccc2NC(c2ccc(-c3ccc(Br)cc3)o2)N1O (centres undefined)	13µM*
COC(=O)C1=CO[C@@H](O[C@@H]2O[C@H](CO)[C@@H](O)[C@H](O)[C@H]2O)[C@@H]2C(C)CC(=O)[C@]12O (some centres undefined)	8%[10 µM]
O=C(c1ccncc1)N1CCCC(CN2CCCC2)CC1 (centres undefined)	-7%
CCOc1ccc(NC(=O)c2c(NCc3cccnc3)sc3c2CCC(C)C3)cc1 (centres undefined)	11µM*
O=C(Nc1cccc(F)c1)N1Cc2[nH]cnc2C[C@H]1c1nc(-c2ccncc2)no1	i
C=C[C@@]12COC(=O)C(=C)C1[C@@H](O)[C@H](C(=C)C(=O)OC)[C@@H](OC(=O)C(=C)CO)C2 (some centres undefined)	-13%[10 µM]
O=C(Nc1ccc([S+](=O)([O-])Nc2nccs2)cc1)c1ccccn1	i
COc1ccccc1-c1cc([C@H]2CN3CC[C@H]2C[C@@H]3COC(=O)NC2CCCCC2)nc(C)n1	10µM*
Cc1cc(NC(=O)Nc2nnc(-c3cccnc3)s2)ccc1F	-16%
O=C(/C=C/c1ccc(O)c2c1[C@H](C(=O)O)[C@@H](c1ccc(O)c(O)c1)O2)O[C@H](Cc1ccc(O)c(O)c1)C(=O)O	87%
Cc1ccc(CN2CCc3nc(C(=O)Nc4cccnc4)oc3CC2)o1	10µM*
O=C(NCc1cccs1)c1ccc(Cn2c(SCc3ccc(F)cc3)nc3cccnc32)cc1	23%
COc1ccc2nc(S(=O)Cc3ncc(C)c(OC)c3C)[nH]c2c1 (centres undefined)	10µM*!
COc1ccc(-n2ncc3c2CCCC3NC(=O)c2cnc(C)cn2)cc1 (centres undefined)	-7%
c1ccc(-n2ccc(-c3nnc4n3CCCCC4)c2)cc1	13µM*
Cc1ccc(CN2CCC(CNC(=O)NC(C)C)C2)cc1C (centres undefined)	2%
Cc1cc(C=CC#N)cc(C)c1Nc1nc(Nc2ccc3c(c2)OCO3)c2[nH]cnc2n1	2%
O=C1NC(Nc2ccccc2)=N/C1=C\c1ccc2c(c1)OCO2	81%
O=C(CSc1oc(-c2ccccc2)nc1S(=O)(=O)c1ccccc1)c1ccccc1	-25%
Cc1cc(C)nc(NC(=S)N2CCN(c3nccs3)CC2)c1	-9%
O=C(N[C@H](CO)[C@H](O)c1ccc([N+](=O)[O-])cc1)C(Cl)Cl	-5%
Cc1ccc2nc3sc(C(=O)NC4CCCCC4)cc3cc2c1	4%
CCOc1cc(CNC2CCCC2)cc(Cl)c1OCc1ccc(Cl)cc1	34%
O=C1COCC2(CN(c3ccc(C(F)(F)F)cn3)C2)CN1c1ccccc1F	11µM*
SMILES	nsP2pro inh
O=C(O)c1ccc(-c2ccc3ncnc(NCCc4cnc[nH]4)c3c2)o1	i
CC(Cc1ccc2c(c1)OCO2)NCC(O)c1ccc(O)c(O)c1 (centres undefined)	11µM*
O=C(Nc1ccc(Cl)c(S(=O)(=O)N2CCOCC2)c1)c1ccccc1	-5%
CCCCN1CCc2nc(N3CCN(C)CC3)ncc2C1	10µM*
CN1CCC[C@@H]1Cc1c[nH]c2ccc(CCS(=O)(=O)c3ccccc3)cc12	-10%
Cc1c(Cl)c(C)[n+]([O-])c(Cl)c1-c1noc(-c2cc(O)c(O)c([N+](=O)[O-])c2)n1	57%
O=C(c1ccccc1)c1c(O)cc(O)cc1O[C@@H]1O[C@H](CO)[C@@H](O)[C@H](O)[C@H]1O	-1%
COc1ccc(N2CC3CCC(C2)N3CC2CCCC2)cc1	-15%[39.2 µM]
CCOc1ccc(C(c2c(O)cc(C)n(Cc3ccco3)c2=O)N2CCN(C)CC2)cc1 (centres undefined)	13µM*
O=C(NC1CCCCC1)N1Cc2[nH]cnc2C[C@H]1c1nc(-c2ccccc2)no1	31%[39.2 µM]
CCCCC(=O)N1CCC(C(=O)Nc2ccc([S+](=O)([O-])Nc3nccs3)cc2)CC1	i
Brc1sc2c(c1-c1nc3ccccc3s1)CCNC2	-10%
CC1=C2C[C@@]3(C)C(CCC[C@@H]3C)C(O)C2(O)OC1=O (some centres undefined)	11µM*
Cc1cc(-c2nnc3n2CCCCC3)c(C)n1-c1ccc(Cl)c(Cl)c1	-2%
OC[C@H]1O[C@@H](OC/C=C/c2ccc(O)cc2)[C@H](O)[C@@H](O)[C@@H]1O	16%
CC(=O)N1CCCC(c2nn(-c3ccccn3)c(=O)[nH]2)C1 (centres undefined)	i
O=C(NCc1ccc(Cl)cc1)c1c[nH]c2ncccc12	i
CCOc1ccc(C(=O)Nc2ccc3nc(SCC(=O)N4CCCC4)sc3c2)cc1	-11%
CC(=O)Nc1ccc(-c2nc3ccccc3s2)cc1	i
